Compound activity: PubChem, Pan Lab, Icahn School of Medicine at Mount Sinai
The entries come from a sample that favours hits as a whole.
RBX1-CUL1 inh: blocks human RBX1-Cullin-1 di-ubiquitin formation; P62877+Q13616; in vitro K48 di-Ub FRET, acceptor:donor ratio, 45 min; inhibition, % at 10 µM; hit rate 0.6% among 140,000; AID 1347404; in the data active means inhibition above about 25%
An asterisk follows results filed as active.

SMILES | RBX1-CUL1 inh
O=C(NC1CCCCC1)N1CCCn2c(SCc3ccccc3Cl)nnc21 | 5.7
CC(C)c1ccc(C2C(C)C(N3CCC(C(=O)NCc4ccccc4)CC3)NS2(=O)=O)cc1 (centres undefined) | 9.8
COc1cc(/C=C2\C(=O)NN(c3ccccc3)C2=O)cc(I)c1OCc1ccc(Cl)c(Cl)c1 | 12.4
O=C1c2ccccc2C(=O)N1CN1CCCCCC1 | 3.7
C(#Cc1ccc(-c2nc(-c3ccc(C#Cc4ccccc4)cc3)c(-c3ccc(C#Cc4ccccc4)cc3)[nH]2)cc1)c1ccccc1 | -12.1
Cn1nccc1C(=O)NC(C)(C)CC(C)(C)C | 1.4
CC(=O)NCc1ccc(OC(C)=O)c(OC(C)=O)c1 | 1.6
COC1=CC(=Cc2c(N)n3nc(-c4ccccc4Cl)sc3nc2=O)C=CC1=O | 60.2*
COc1cc(/C=C2\C(=O)N(c3ccc(S(N)(=O)=O)cc3)N=C2C(F)(F)F)ccc1OCC(C)C | 34.7*
COC(=O)C(C#N)c1nc2ccccc2nc1N1CCOCC1 (centres undefined) | -13.0
CCOC(=O)C1=C(C)N=c2s/c(=C\c3ccc(O)cc3)c(=O)n2C1c1ccc(OCC)cc1 (centres undefined) | 1.7
CCOC(=O)COc1ccc(/C=C2\SC(=Nc3ccc(OC)cc3)N(C)C2=O)cc1Cl | -8.8
COc1ccccc1N1C(=O)c2cccc3c(Nc4cccc(Cl)c4)c([N+](=O)[O-])cc(c23)C1=O | -5.8
COc1cccc(CNc2ccc(N3CCOCC3)cc2)c1OC | 10.7
CCOC(=O)c1c(-c2ccco2)csc1NC(=O)CSc1cc(C)c2ccccc2n1 | 91.0*
CCc1cccc(C)c1NC(=O)CCn1nc(C)c2c(C)n(-c3ccccc3)nc2c1=O | 1.8
CCCc1nn2c(=O)cc(N3CCCCC3)nc2s1 | -9.1
O=C(/C=C/c1cccnc1)c1ccc(F)cc1 | 49.1*
Cn1cccc1/C=C1\C(=O)NC(=S)N(c2ccccc2F)C1=O | 94.7*
Cc1ccc2nc(N3C(=O)C(=O)C(C(=O)c4cc5ccccc5o4)C3c3ccccc3)sc2c1 (centres undefined) | -3.2
CN(c1cccc(NC(=O)CCSc2ccc(Cl)cc2)c1)S(C)(=O)=O | -2.4
CC(=O)C(C(C)=O)C1=C(Br)C(=O)C(=O)c2c(C(=O)c3ccccc3)coc21 | 11.7
Cc1[nH]n(-c2ccccc2)c(=O)c1C(C[N+](=O)[O-])c1ccc(F)cc1 (centres undefined) | 59.4*
COc1ccc(CCC(=O)Nc2ccc(F)c(Cl)c2)cc1 | 6.2
CC(C)(C)OCC(O)CN1CCN(Cc2ccc(Cl)cc2)CC1 (centres undefined) | 3.6
SMILES | RBX1-CUL1 inh
CCOc1cc(C(c2c(C)[nH]n(-c3ccccc3)c2=O)c2c(C)[nH]n(-c3ccccc3)c2=O)ccc1OCc1ccc(Cl)cc1 | 18.8
COc1ccc(Cn2nnc3c2C(=O)c2nnn(Cc4ccc(OC)cc4)c2C3=O)cc1 | 45.1*
O=S(=O)(Nc1ccc(O)c(Sc2ncn[nH]2)c1)c1ccccc1 | -0.1
COc1cccc(/C=C2/C(=O)NN(c3ccc(C)cc3)C2=O)c1 | -1.6
CCc1ccccc1C1C(=O)c2ccccc2C1=O | 7.7
CCc1ccccc1N=C1S/C(=C\c2cc(Br)ccc2OCC(=O)O)C(=O)N1c1ccccc1CC | 0.2
O=C(N/N=C/c1cccc(Cl)c1Cl)c1ccc(Br)cc1 | -0.2
COc1ccc(C(=O)OCC(=O)c2ccc(OC(=O)c3ccccc3)cc2)cc1 | 6.0
O=C1NN(c2ccc(I)cc2)C(=O)/C1=C\c1ccc(Br)cc1 | 59.5*
O=C1NC(=S)N(c2cccc(F)c2)C(=O)/C1=C/c1ccc(Sc2ccc(Cl)cc2)o1 | 0.3
O=C1C(=O)N(c2nnc(SCc3ccc(F)cc3)s2)C(c2cccc(Oc3ccccc3)c2)C1C(=O)c1cc2ccccc2o1 (centres undefined) | 40.5*
CCOc1cc(/C=C2\C(=O)NN(c3ccccc3)C2=O)cc(Cl)c1OCc1c(Cl)cccc1Cl | 86.0*
Nc1ccc2ccc3cccnc3c2n1 | -8.3
O=C1ON=C(c2ccccc2)/C1=C/c1ccc(Br)s1 | -5.4
CC(=O)Oc1ccccc1C(=O)Oc1ccccc1 | -4.8
Cc1ccc(C2(O)CC(C(F)(F)F)=NN2C(=O)c2cccc(C)c2)cc1 (centres undefined) | -3.4
COc1cc(/C=C2\SC(=O)N(Cc3ccc(F)cc3)C2=O)c(Br)cc1OCC(=O)O | 9.4
Cn1c2ccccc2c2nsnc21 | 5.4
COC(C(=O)Nc1ccnn1C1CCN(C(C)C)CC1)c1ccccc1 (centres undefined) | 1.5
Cc1ccc(S(=O)(=O)N2CCCCC2C(=O)N(C)Cc2ccccc2)cc1 (centres undefined) | 0.9
Cc1c(NS(C)(=O)=O)cccc1C(=O)NC(C)C | 8.9
C=CCN1C(=O)S/C(=C\c2ccc(-c3ccc(Br)cc3)o2)C1=O | -6.8
O=C1NC(=Nc2ccccc2)S/C1=C/c1ccc(-c2ccc(Cl)cc2Cl)o1 | -3.4
COC(=O)[C@@H]1CCCN1C(=O)Cc1ccc(N2CCC(NCCc3cccs3)CC2)cc1 | 6.9
O=C(/C=C/c1ccccc1F)NCC1CC(Cc2cccc(F)c2)=NO1 (centres undefined) | -4.6
SMILES | RBX1-CUL1 inh
COc1ccc(C2C3=C(N=c4s/c(=C/c5ccc(C(=O)O)cc5)c(=O)n42)c2ccccc2CC3)cc1OC (centres undefined) | 91.7*
O=C1NN(c2ccc(F)c(Cl)c2)C(=O)/C1=C\c1ccc(F)cc1 | 76.9*
O=C(Cc1cccc2ccccc12)N/N=C/c1ccc(Sc2nnnn2-c2ccccc2)o1 | 6.2
COc1ccc(C2SCCN2S(=O)(=O)c2ccc3c(c2)Cc2ccccc2-3)cc1 (centres undefined) | -0.3
COc1ccc(S(=O)(=O)Nc2ccc(-c3cn4ccsc4n3)cc2)cc1 | 96.7*
O=C1OC2(CCCCC2)OC(=O)C1=Cc1cn(Cc2ccccc2Cl)c2ccccc12 | -10.9
O=C1C(=O)N(c2nnc(SCc3ccccc3F)s2)C(c2ccc(F)cc2)C1C(=O)c1cc2ccccc2o1 (centres undefined) | 3.2
Nc1nc(SCCCC(=O)NCCCO)nc2sc3c(c12)CCCC3 | 7.5
CCN1CCN(S(=O)(=O)Cc2cccc(C)c2)CC1 | -2.6
O=C(Nc1ccc(Br)c(Cl)c1)C(F)(F)F | -5.9
O=C1c2cccc3cccc(c23)C(=O)C1Sc1ccccc1 | 99.5*
Cc1ccc(CNC(=O)N=C2CN(CC(C)C)C(=O)c3ccccc32)cc1 | 1.7
CCOC(=O)c1c(C)sc(-c2c(-c3ccc(OC)c(F)c3)[nH]c3[nH]c(=O)[nH]c(=O)c23)c1O | 4.3
Cc1ccccc1Cn1nc(C)c(NC(=O)CC23CC4CC(C2)CC(c2c(C)noc2C)(C4)C3)c1C | -3.2
O=C1C(=O)C(C(=O)/C=C/c2cccc(Cl)c2)C=C(Br)C=C1Br (centres undefined) | 87.0*
Cc1ccc(-n2nc(C(=O)N3CCCC3)nc2-c2ccccc2)cc1 | -6.3
COc1cc(OC)c(C(=O)Oc2ccccc2)cc1OC | -3.0
Nc1cccc(C(=O)OCC(=O)c2ccccc2)c1 | -6.1
